Results on seven molecules are retold here after PubChem BioAssay (Tox21).

“And” between values parts separate entries of the source, which are not always exact repeats. Identical values can stand only once. Results filed as inconclusive are left out. Some compounds were tested as several samples or in several runs, with calls that do not always agree. The source made the active and inactive calls. Unless noted, the call rests on the fitted dose curve; in most records, active means well fitted curve in the direction sought with a large enough effect in the repeat runs; inconclusive means weak or mixed curves; inactive means no such curve, though single readings can be large; an effect the other way counts as inactive or inconclusive.

A short description of experiment [1]: qHTS assay to identify small molecule phospholipidosis (PLD) inducers (AID 1259344; active means well fitted curve in the direction sought with a large enough effect; an effect the other way counts as inactive or inconclusive). The essentials:
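Cells (HepG2, 900 per well) attach for 4 h, receive LipidTOX Red and compound together, incubate 24 h at 37 C, are fixed 30 min with paraformaldehyde/Hoechst, then imaged at one site per well.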
On the technique in general: In qHTS, concentration-response curves come from the screen itself.

Experiment [2] can be described thus: qHTS assay to identify small molecule HDAC inhibitors (AID 1259364). Further: potency means the concentration at half of the fitted maximal effect.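 Further: wild-type HCT-116 cells with endogenous class I/II HDAC activity; nearly all actives have a fitted effect of over 45% in size.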 A digest of the protocol: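 HCT-116 wt cells, 1,500/well, overnight attach. Compounds (DMSO) 2 h, 37 °C. HDAC-Glo I/II, 30 min RT. Luminescence.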
Experiment [3] in a line: qHTS assay to identify small molecule HDAC inhibitors - cell viability counter screen (AID 1259365). Further: series mostly up to about 92 µM; nearly all actives have a fitted effect of over 50% in size. The essentials: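 HCT-116 wild-type, overnight attachment; 2hr drug exposure, 37C; CellTiter-Glo luminescent ATP readout after 30min RT.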
Experiment [4] is described as follows: qHTS assay to identify small molecule agonists of the sonic hedgehog signaling (Shh) pathway - cell viability counter screen (AID 1259366). Further: nearly all actives have a fitted effect of over 50% in size. A digest of the protocol: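 Compounds in DMSO were pin-transferred onto 3T3 Gli1-Luc cells that had settled 4hr; plates then stood 24hr at 37C and 5% CO2. One hour before the end, CellTiter-Fluor was added and fluorescence recorded.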

Experiment [5] can be described thus: qHTS assay to identify small molecule antagonists of the sonic hedgehog signaling (Shh) pathway - cell viability counter screen (AID 1259367). Further: nearly all actives have a fitted effect of over 55% in size. A digest of the protocol:
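Cytotoxicity was assessed in parallel with Shh reporter activity by measuring live-cell protease fluorescence (CellTiter-Fluor) in NIH/3T3 cells stably carrying Gli1-Luc, treated with compound under conditioned medium stimulation for 23 hr plus 1 hr reagent incubation.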

A short description of experiment [6]: qHTS assay to identify small molecule agonists of the sonic hedgehog signaling (Shh) pathway (AID 1259368; calls by dose curve;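 further: NIH/3T3-derived 3T3Gli1-Luc cells carrying a stable Gli1-driven firefly luciferase reporter; series mostly up to about 92 µM; nearly all actives have a fitted effect of over 15% in size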). A digest of the protocol: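 Following a 24 hr incubation with DMSO-dissolved compounds at 37 C, 5% CO2, Gli1-Luc NIH/3T3-derived cells received luciferase reagent for 30 min at room temperature prior to luminescence measurement.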
Experiment [7] deals with Estrogen receptor beta (Homo sapiens) (UniProt Q92731). In words: qHTS assay to identify small molecule agonists of the estrogen receptor beta (ER-beta) signaling pathway (AID 1259377; active means well fitted activation curve with a large enough effect in the signal ratio in the repeat runs, not every such curve was filed as active; the % refers to the signal ratio). The essentials: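 qHTS in ER-beta-UAS-bla HEK293T cells: 6 hr settling, then 16 hr compound at 37C, then LiveBLAzer substrate 2 h at RT before fluorescence reading.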
Sequence of Estrogen receptor beta (Homo sapiens) (Q92731 whole entry, looked up): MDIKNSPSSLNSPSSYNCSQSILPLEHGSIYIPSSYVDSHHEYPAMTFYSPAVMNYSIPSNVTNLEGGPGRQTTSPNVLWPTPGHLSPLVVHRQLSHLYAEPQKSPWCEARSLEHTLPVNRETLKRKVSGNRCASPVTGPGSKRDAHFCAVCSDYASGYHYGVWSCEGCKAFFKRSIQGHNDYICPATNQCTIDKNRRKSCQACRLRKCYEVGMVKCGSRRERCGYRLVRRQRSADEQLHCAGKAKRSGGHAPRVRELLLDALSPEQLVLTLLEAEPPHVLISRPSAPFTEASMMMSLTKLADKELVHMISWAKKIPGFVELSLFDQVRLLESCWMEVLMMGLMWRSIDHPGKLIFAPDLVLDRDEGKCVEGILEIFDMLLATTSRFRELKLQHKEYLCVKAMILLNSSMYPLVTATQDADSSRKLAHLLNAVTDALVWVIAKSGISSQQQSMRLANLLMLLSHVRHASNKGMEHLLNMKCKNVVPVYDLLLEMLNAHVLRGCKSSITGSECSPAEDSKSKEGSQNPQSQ
The nature of experiment [8]: qHTS assay to identify small molecule agonists of the androgen receptor (AR) signaling pathway in the presence of an antagonist - cell viability counter screen (AID 1259379). Further: nearly all actives have a fitted effect of over 25% in size. Further: potency means the concentration at half of the fitted maximal effect. The essentials:
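Each compound was tested at 15 concentrations on MDA-kb2 cells in the presence of 3.0uM nilutamide. Viability was measured by CellTiter-Fluor fluorescence after a 16 hr incubation at 37C in a CO2-free atmosphere.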

Experiment [9] can be described thus: qHTS assay to identify small molecule agonists of the estrogen receptor beta (ER-beta) signaling pathway - cell viability counter screen (AID 1259380). Further: nearly all actives have a fitted effect of over 30% in size. Further: potency means the concentration at half of the fitted maximal effect. The essentials:
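Compounds dissolved in DMSO were pin-transferred onto ER-beta-UAS-bla HEK293T cells that had settled 6 hr, and exposure ran 16 hr at 37C. Following the reporter read, CellTiter-Glo luminescence after 30 min at room temperature indicated cytotoxicity.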

Experiment [10] in a line: qHTS assay to identify small molecule antagonists of the estrogen receptor beta (ER-beta) signaling pathway - cell viability counter screen (AID 1259382). Further: nearly all actives have a fitted effect of over 55% in size. Further: potency means the concentration at half of the fitted maximal effect. The essentials: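 CellTiter-Glo ATP luminescence measured after the LiveBLAzer read in the same wells; ER-beta-UAS-bla HEK293T cells, 16 hr compound treatment with 1nM 17-beta-estradiol agonist at 37C, 5% CO2.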
The nature of experiment [11]: qHTS assay to identify small molecule agonists or antagonists of the thyroid stimulating hormone receptor (TSHR) signaling pathway - wild type cell line counter screen (AID 1259384; calls by dose curve). A digest of the protocol: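 Wild-type HEK293 cells were plated 18 h at 37 C/5% CO2, pin-dosed with compound plus Ro20-1724 medium, held 30 min at room temperature, then given cAMP-d2 and anti-cAMP-cryptate; fluorescence was read after 1 h. Fifteen concentrations, triplicate.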

The target of experiment [12] is Thyrotropin receptor (Homo sapiens) (UniProt P16473). In words: qHTS assay to identify small molecule antagonists of the thyroid stimulating hormone receptor (TSHR) signaling pathway (AID 1259385; calls by dose curve; further: nearly all actives have a fitted effect of over 20% in size). A digest of the protocol:
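TSHR-HEK293 cells were plated and held 18 h at 37C/5% CO2, then given compound plus Ro20-1724 and stimulated with TSH at 1.5 ng/mL final. After 30 min at room temperature, cAMP was detected with cAMP-d2/anti-cAMP-cryptate (1 h) by fluorescence.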

Experiment [13] in a line: qHTS assay to identify small molecule agonists of the estrogen receptor alpha (ER-alpha) signaling pathway in the presence of an antagonist - cell viability counter screen (AID 1259386).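 Further: series mostly up to about 92 µM; cells exposed to compounds for 22 h at 37 °C before the viability read; nearly all actives have a fitted effect of over 30% in size.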 A digest of the protocol: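 Using estrogen-depleted VM7Luc4E2 cells, the 15-concentration compound series was applied together with 10.0nM ICI-182,780 and incubated 22hr at 37C/5% CO2. Cell viability was then scored by CellTiter-Fluor.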

In experiment [14] the target is Progesterone receptor (Homo sapiens) (UniProt P06401). In words: qHTS assay to identify small molecule agonists of the progesterone receptor (PR) signaling pathway (AID 1346784; calls by dose curve; further: nearly all actives have a fitted effect of over 30% in size; further: potency means the concentration at half of the fitted maximal effect). A digest of the protocol: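 Fluorescence from LiveBLAzer B/G FRET substrate cleavage (2 hr, RT) reported PR activation in PR-UAS-bla HEK 293T cells treated 16 hr at 37C/5% CO2 with compounds; medium contained 2% charcoal-stripped FBS.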
Sequence of Progesterone receptor (Homo sapiens) (P06401 whole entry, looked up): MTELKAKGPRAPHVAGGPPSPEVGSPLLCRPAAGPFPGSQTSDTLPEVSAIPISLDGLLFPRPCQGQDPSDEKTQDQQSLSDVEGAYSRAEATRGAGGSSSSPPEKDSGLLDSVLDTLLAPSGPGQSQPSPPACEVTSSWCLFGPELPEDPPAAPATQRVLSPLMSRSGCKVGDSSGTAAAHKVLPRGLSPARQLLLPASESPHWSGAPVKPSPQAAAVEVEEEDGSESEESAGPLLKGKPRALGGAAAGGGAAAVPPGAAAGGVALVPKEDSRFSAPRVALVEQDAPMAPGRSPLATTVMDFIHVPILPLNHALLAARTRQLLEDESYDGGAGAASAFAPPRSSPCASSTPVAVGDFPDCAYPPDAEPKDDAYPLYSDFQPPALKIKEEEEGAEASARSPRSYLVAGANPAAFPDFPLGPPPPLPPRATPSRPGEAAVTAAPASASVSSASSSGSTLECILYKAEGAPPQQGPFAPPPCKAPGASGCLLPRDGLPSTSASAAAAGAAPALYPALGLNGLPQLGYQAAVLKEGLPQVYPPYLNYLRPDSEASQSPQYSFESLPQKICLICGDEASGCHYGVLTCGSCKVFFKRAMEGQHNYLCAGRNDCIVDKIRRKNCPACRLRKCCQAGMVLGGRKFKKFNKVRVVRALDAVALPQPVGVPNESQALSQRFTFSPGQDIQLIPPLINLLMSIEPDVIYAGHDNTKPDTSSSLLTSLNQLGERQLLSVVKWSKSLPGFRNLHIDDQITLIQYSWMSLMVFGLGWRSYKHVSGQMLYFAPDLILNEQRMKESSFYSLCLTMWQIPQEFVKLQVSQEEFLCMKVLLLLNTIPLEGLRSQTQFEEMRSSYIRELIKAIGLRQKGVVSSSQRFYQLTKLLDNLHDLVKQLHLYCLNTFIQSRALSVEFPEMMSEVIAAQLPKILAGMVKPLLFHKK

Experiment [15] has the same target. In words: qHTS assay to identify small molecule antagonists of the progesterone receptor (PR) signaling pathway (AID 1346795; active means well fitted inhibition curve with a large enough effect in the signal ratio in the repeat runs, not every such curve was filed as active; the % refers to the signal ratio; further: potency means the concentration at half of the fitted maximal effect). The essentials: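 Fluorescence intensity measured 2 hr after adding beta-lactamase FRET substrate to PR-UAS-bla HEK293T cells that had been co-treated 16 hr with compound and 1 nM R5020 (final concentration) in 2% charcoal-stripped FBS.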

The nature of experiment [16]: qHTS assay to identify small molecule antagonists of the progesterone receptor (PR) signaling pathway - cell viability counter screen (AID 1346798). Further: nearly all actives have a fitted effect of over 50% in size. Further: potency means the concentration at half of the fitted maximal effect. The essentials:
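CellTiter-Glo luminescence; PR-UAS-bla HEK293T, 3,000 cells/well; compound + R5020, 16 hr, 37C/5% CO2; 30 min RT before read.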

Experiment [17] in a line: qHTS assay to identify small molecule antagonists of the sonic hedgehog signaling (Shh) pathway (AID 1259369; calls by dose curve; further: nearly all actives have a fitted effect of over 45% in size). The essentials: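 Read-out is luminescence from a firefly luciferase gene controlled by the Gli1 response element, in 3T3Gli1-Luc cells pre-incubated 4hr then exposed to compounds and conditioned medium for 24hr.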
For experiment [18], the target named is Estrogen receptor beta (Homo sapiens) (UniProt Q92731). In words: qHTS assay to identify small molecule antagonists of the estrogen receptor beta (ER-beta) signaling pathway (AID 1259378; active means well fitted inhibition curve with a large enough effect in the signal ratio in the repeat runs, not every such curve was filed as active; the % refers to the signal ratio). A digest of the protocol: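 ER-beta-UAS-bla HEK293T (GripTite) cells in 2% charcoal-stripped FBS medium were preincubated 6 hr at 37C, dosed with compound, then stimulated with 1 nM E2 (final) for 16 hr; beta-lactamase reporter read by B/G FRET fluorescence after 2 hr substrate loading.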

The target of experiment [19] is Androgen receptor (Homo sapiens) (UniProt P10275). In words: qHTS assay to identify small molecule agonists of the androgen receptor (AR) signaling pathway in the presence of an antagonist (AID 1259381; calls by dose curve; further: potency means the concentration at half of the fitted maximal effect; nearly all actives have a fitted effect of over 15% in size). The essentials: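 Plated MDA-kb2 cells (3,000/well) were pre-incubated 5hr, given nilutamide (3.0uM final) or buffer, then dosed with compounds in DMSO at 15 concentrations. Luciferase activity was quantified by luminescence after 16hr at 37C.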
Sequence of Androgen receptor (Homo sapiens) (P10275 whole entry, looked up): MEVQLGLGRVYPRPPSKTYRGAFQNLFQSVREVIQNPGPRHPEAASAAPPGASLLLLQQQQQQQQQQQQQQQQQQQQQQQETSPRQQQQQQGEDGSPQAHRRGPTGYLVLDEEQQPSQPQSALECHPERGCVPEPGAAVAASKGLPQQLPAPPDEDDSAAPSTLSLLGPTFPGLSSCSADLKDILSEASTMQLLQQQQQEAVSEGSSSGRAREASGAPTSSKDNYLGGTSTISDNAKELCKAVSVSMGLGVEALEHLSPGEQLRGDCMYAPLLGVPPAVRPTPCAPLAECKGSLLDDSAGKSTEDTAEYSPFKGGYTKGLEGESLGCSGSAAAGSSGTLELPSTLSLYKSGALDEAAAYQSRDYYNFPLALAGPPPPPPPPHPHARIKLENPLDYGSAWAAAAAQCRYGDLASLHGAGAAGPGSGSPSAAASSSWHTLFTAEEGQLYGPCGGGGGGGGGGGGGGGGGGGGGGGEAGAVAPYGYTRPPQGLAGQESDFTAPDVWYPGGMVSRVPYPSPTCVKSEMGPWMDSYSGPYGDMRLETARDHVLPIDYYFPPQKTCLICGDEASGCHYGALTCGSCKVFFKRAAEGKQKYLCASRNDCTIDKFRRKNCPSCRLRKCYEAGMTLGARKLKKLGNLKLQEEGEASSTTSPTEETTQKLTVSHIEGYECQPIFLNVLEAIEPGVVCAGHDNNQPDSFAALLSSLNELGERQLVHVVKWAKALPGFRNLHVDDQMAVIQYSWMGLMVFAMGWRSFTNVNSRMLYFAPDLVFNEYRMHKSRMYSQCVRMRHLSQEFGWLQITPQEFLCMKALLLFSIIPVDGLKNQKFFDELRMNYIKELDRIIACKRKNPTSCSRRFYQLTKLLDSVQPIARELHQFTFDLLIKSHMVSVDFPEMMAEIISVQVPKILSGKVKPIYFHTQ

Sequence of Thyrotropin receptor (Homo sapiens) (P16473 whole entry, looked up): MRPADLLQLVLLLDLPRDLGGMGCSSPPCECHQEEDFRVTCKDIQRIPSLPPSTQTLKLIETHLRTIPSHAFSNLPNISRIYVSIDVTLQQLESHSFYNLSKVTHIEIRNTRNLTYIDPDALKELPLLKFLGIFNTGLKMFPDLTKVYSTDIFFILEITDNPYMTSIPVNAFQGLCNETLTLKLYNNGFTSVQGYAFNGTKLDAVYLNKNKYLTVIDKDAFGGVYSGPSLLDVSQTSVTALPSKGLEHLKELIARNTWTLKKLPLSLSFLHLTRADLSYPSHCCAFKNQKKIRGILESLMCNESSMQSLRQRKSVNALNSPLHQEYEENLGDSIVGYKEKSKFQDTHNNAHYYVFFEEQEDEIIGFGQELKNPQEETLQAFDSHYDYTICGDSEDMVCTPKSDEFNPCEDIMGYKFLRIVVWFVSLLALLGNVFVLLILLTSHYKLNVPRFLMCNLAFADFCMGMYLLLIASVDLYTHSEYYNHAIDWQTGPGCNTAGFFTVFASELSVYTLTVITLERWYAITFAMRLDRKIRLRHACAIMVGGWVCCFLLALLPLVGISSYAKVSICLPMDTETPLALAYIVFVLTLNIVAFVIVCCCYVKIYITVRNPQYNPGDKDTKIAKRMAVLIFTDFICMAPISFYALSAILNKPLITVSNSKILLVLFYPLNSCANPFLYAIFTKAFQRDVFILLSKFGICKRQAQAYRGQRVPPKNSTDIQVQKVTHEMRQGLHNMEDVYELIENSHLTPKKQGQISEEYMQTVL

Take `CC[C@H](C)C(=O)O[C@H]1C[C@@H](C)C=C2C=C[C@H](C)[C@H](CC[C@@H]3C[C@@H](O)CC(=O)O3)[C@H]21`: the call in experiment [1], in experiment [3], in experiment [6] and in [11] was inactive. Besides, the Potency result in experiment [2], in experiment [4], in experiment [5], in experiment [7], in experiment [8] and in [12] was “inactive” in each case. The Potency result in experiment [13], in experiment [14] and in experiment [15] was “inactive” in each case. For the same molecule, the Potency in experiment [9] was 34.9 µM (active) and 30.5 µM (active) and 15 µM (active); in experiment [10], 39.1 µM (active) and 26.6 µM (active); in [16], 62 µM (active).

Regarding `COc1ccc(Cl)cc1C(=O)NCCc1ccc(S(=O)(=O)NC(=O)NC2CCCCC2)cc1`, the outcome in experiment [1], in experiment [3], in experiment [6] and in experiment [11] was inactive. Moreover, the Potency result in [2], in [4], in experiment [5], in experiment [17], in experiment [7] and in [18] was “inactive” each time. For the same molecule, the Potency result in experiment [8], in [10], in experiment [12], in experiment [13], in experiment [14] and in experiment [15] was “inactive” throughout. Besides, the Potency entry in [16] was “inactive”. The Potency in [9] is 48.6 µM (active).

With `C[C@H]1C[C@H]2[C@@H]3CCC4=CC(=O)C=C[C@]4(C)[C@@]3(F)[C@@H](O)C[C@]2(C)[C@@]1(O)C(=O)CO`, the call in experiment [1], in experiment [3] and in experiment [6] was inactive. Besides, the Potency entry in experiment [2], in [4], in experiment [5], in experiment [17], in experiment [8] and in experiment [9] was “inactive” each time. Moreover, the Potency entry in [10], in [13] and in experiment [16] was “inactive” throughout. For the same molecule, the Potency in experiment [14] is 11.9 µM (active).

For the molecule `CCCCCC(N)=O`, the call in experiment [1], in [3] and in experiment [6] was inactive. Besides, the Potency entry in experiment [2], in [5], in [7], in [18], in experiment [8] and in [9] was “inactive” in each case. Moreover, the Potency entry in [10], in [12], in [13], in experiment [14], in experiment [15] and in [16] was “inactive” in each case.

For `N[C@@H](Cc1cc(I)c(Oc2cc(I)c(O)c(I)c2)c(I)c1)C(=O)O`, the molecule was called inactive in [1], in experiment [3], in experiment [6] and in experiment [11]. Moreover, the Potency result in experiment [2], in experiment [5], in experiment [17], in experiment [7], in experiment [18] and in experiment [8] was “inactive” each time. For the same molecule, the Potency result in experiment [9], in experiment [10], in experiment [12], in experiment [13], in experiment [14] and in [15] was “inactive” in each case. For the same molecule, the Potency result in experiment [16] is “inactive”.

For `COCCCOc1ccnc(CS(=O)c2nc3ccccc3[nH]2)c1C` (centres undefined), the molecule was called inactive in [1], in experiment [3], in experiment [6] and in [11]. The Potency was 30.5 µM (active) and inactive in experiment [2]; 48.4 µM (active) and inactive in [8]; 60.9 µM (active) and inactive in [15]. Further, the Potency result in [4], in experiment [5], in experiment [17], in [7], in [18] and in experiment [10] was “inactive” each time. The Potency result in experiment [12], in [13], in experiment [14] and in [16] was “inactive” in each case.

As to `C[C@H]1C[C@@H]2[C@H]([C@@H](O)C[C@@]3(C)[C@H]2CC[C@]3(O)C(=O)CO)[C@@]2(C)C=CC(=O)C=C12`, the molecule was classed as inactive in experiment [1], in experiment [3] and in experiment [6]. Further, the Potency entry in [2], in experiment [4], in experiment [5], in [8], in [9] and in experiment [10] was “inactive” in each case. The Potency entry in experiment [13] and in experiment [16] was “inactive” in each case. Besides, the Potency in [19] is 54.5 nM (active) and 59.6 nM (active); in experiment [14] it was 48.6 µM (active).
